The values below come from PubChem BioAssay AID651803 (National Center for Advancing Translational Sciences (NCATS), 2012).

SMILES strings stand for the structures. Among all 1,200 compounds or so, fewer than 10 were called active. These entries were drawn from the full list. Unmarked numbers belong to inactive results. Calls follow the shape of the dose curve; as a rule, active = well fitted curve in the direction sought with a large enough effect; inconclusive = small, poorly fitted or top-dose-only effect, or another doubt; inactive = no such curve, though single readings can be large or run the other way.

Transcriptional regulator ERG (Homo sapiens), sequence (P11308 whole entry, looked up, the tested form may be a part): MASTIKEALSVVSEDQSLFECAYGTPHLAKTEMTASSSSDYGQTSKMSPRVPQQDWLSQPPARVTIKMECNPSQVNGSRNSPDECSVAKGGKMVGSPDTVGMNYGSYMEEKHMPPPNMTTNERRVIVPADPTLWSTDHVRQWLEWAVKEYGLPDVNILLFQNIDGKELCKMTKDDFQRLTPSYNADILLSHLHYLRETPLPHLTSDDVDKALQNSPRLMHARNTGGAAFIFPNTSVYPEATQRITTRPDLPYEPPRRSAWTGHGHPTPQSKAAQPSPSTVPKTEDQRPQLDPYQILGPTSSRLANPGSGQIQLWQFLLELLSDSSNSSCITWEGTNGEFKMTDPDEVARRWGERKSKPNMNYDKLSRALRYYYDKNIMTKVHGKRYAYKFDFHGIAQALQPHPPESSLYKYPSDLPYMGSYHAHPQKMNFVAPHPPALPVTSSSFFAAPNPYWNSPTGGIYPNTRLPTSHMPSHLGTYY

In the assay the target is Transcriptional regulator ERG (Homo sapiens) (UniProt P11308). The experiment in a line: qHTS for Small Molecule Inhibitors of the ERG Ets/DNA interaction: TR assay against cherry picks. Also: % of control where 0% means no effect. The conditions noted are these: ERG Ets domain-DNA fluorescence polarization, Texas red probe; series mostly up to 154 µM; activity change, negative = inhibition: at the top concentration. An excerpt:
The Ets family of proteins is a family of ~30 conserved transcription factors defined by the presence of an ~85 amino acid domain referred to as the Ets domain, which mediates sequence-specific DNA binding to a core DNA element GGAA/T.The Ets family member ERG has been linked to several neoplasms. […] More extensive studies of the effects of over-expression of ERG in prostate cells have recently been carried out and have shown that over-expression of ERG results in increased invasion. […] We will carry out a high throughout screen to identify inhibitors of the interaction between ERG and DNA using a fluorescence polarization (FP) assay with a His-tagged ERG Ets domain and fluorescently-labeled DNA probes to develop small molecule inhibitors of this interaction as probes to test this hypothesis and lay the groundwork for the development of targeted therapies against ERG. This is the confirmation against the cherry picks in theprimary screening assay. NIH Molecular Libraries Probe Production Network [MLPCN] NIH Chemical Genomics Center [NCGC] Grant: NS066464 PI Name: John Bushweller, University of Virgina
1.5 ul of protein solution (1 uM ERG domain in 300mM KCl, 50mM Tris-HCl, 1mM EDTA, 1mM DTT, pH 7.5); 20 nl Control plate and compound library plate; 1.5 ul mixture of 5 nM Fluorescein-DNA and 100nM Texas-615-DNA solution in same buffer as above solution; measure fluorescence polarization sequentially for fluorescein (Excitation = 480 nm, Emission = 535s, 535p nm) and Texas red (Excitation = 555 nm, Emission = 632s, 632p nm).
Background: In qHTS, concentration-response curves come from the screen itself.
Consider `O=C(OCCOCCN=C1NS(=O)(=O)c2ccccc21)c1ccccc1Br`, for which the “activity change, negative = inhibition” value was 4.92%.

In the case of `CC(=O)Nc1ccc(NC(=O)Cn2c(=O)n(-c3ccccc3)c(=O)c3oc4ccccc4c32)cc1`, the “activity change, negative = inhibition” value was 0.864%.

For the compound `COc1ccc(C(=O)n2nc(C)c(Br)c2C)cc1OC`, the “activity change, negative = inhibition” value is 1.94%.

For `N#Cc1c(C(F)(F)F)cc(-c2cccs2)nc1SCC(=O)Nc1cccc(Br)c1`, the “activity change, negative = inhibition” value was 5.95%.

Take `N#CCCN(C(=S)NC(=O)C1CCCCC1)c1ccccc1F`: the “activity change, negative = inhibition” value is -3.69%.

In the case of `Cc1ccc2c(COC(=O)c3ccccc3Br)cc(=O)oc2c1`, the “activity change, negative = inhibition” value was -0.0577%.

For the compound `COc1ccc(NC(=O)NCc2ccccn2)c(OC)c1`, the “activity change, negative = inhibition” value is -2.62%.

With `O=C(c1ccccc1)c1ccc[nH]1`, the “activity change, negative = inhibition” value was -4.34%.

On to `Cc1ccc([N+](=O)[O-])c2c1C(N1CC(C)OC(C)C1)C(C)(C)O2` (stereo not drawn), for which the “activity change, negative = inhibition” value is 5.79%.

As for `COc1ccccc1NC(=O)Cn1c(=O)n(CCC(=O)NCC2CCCO2)c(=O)c2cc(OC)c(OC)cc21` (stereo not drawn), the “activity change, negative = inhibition” value is 0.0258%.

Regarding `Clc1ccc(-c2csc(N/N=C/c3ccco3)n2)cc1`, the “activity change, negative = inhibition” value is -19.8%.

With `CCOC(=O)CC1COCCN1Cc1cn[nH]c1-c1cc(OC)c(OC)c(OC)c1` (stereo not drawn), the “activity change, negative = inhibition” value was 5.39%.

Turning to `COc1cc(C(=O)Nc2ccc(Cl)c([N+](=O)[O-])c2)cc(OC)c1OC`, the “activity change, negative = inhibition” value is -8.44%.

Regarding `COc1cccc2c1C(=N)c1c(O)c3c(c(O)c1C2=O)CC(O)(C(C)=O)CC3OC1CC(N)C(O)C(C)O1` (stereo not drawn), the “activity change, negative = inhibition” value is 10.9%.

In the case of `O=C(NCc1cccc(Cl)c1)c1ccncc1`, the “activity change, negative = inhibition” value was -9.86%.

Turning to `Cc1cccc(C)c1NC(=O)C1(N2C(=O)CC2c2ccccc2)CCCCC1` (stereo not drawn), the “activity change, negative = inhibition” value is 0.216%.

Regarding `CC1(C)CC2CC(C)(CN2C(=O)c2ccc([N+](=O)[O-])cc2)C1` (stereo not drawn), the “activity change, negative = inhibition” value is 0.742%.

As for `CN(C)c1nc(N)nc(Cn2nnc(-c3ccc(C(F)(F)F)cc3)n2)n1`, the “activity change, negative = inhibition” value is 3.53%.

For `CC(NC(=O)c1cn(C)c2ccc(S(=O)(=O)N3CCCC3)cc2c1=O)c1ccccc1` (stereo not drawn), the “activity change, negative = inhibition” value was -1.61%.

In the case of `Cc1[nH]c(=O)[nH]c(=O)c1/C=N/NC(=O)[C@H](C)N`, the “activity change, negative = inhibition” value is 2.01%.

Turning to `CCOC(=O)N1CCC(NC(=O)CSCc2nc(-c3ccc(OCC)cc3)oc2C)CC1`, the “activity change, negative = inhibition” value was -9.6%.

Consider `CC(C)(O)CN(CCCNC(=S)Nc1ccccc1)C(=S)Nc1ccccc1`, for which the “activity change, negative = inhibition” value is -0.187%.

As for `S=c1[nH]nc(CSCCOc2ccccc2)o1`, the “activity change, negative = inhibition” value was -12.2%.

In the case of `Cn1c(CO)cnc1SCc1ccc(F)cc1`, the “activity change, negative = inhibition” value is 18.1%.

Turning to `COc1ccc(CNC(=O)c2cccnc2SC)cc1OC`, the “activity change, negative = inhibition” value was -8.6%.

Regarding `Cc1cc(C)c2c(N)c(C(=O)c3ccc(Cl)cc3)sc2n1`, the “activity change, negative = inhibition” value is 5.05%.

Take `CCC1Oc2ccccc2N(CC(=O)NC2CC2)C1=O` (stereo not drawn): the “activity change, negative = inhibition” value was -0.665%.

`Oc1c(Cl)cc(Oc2cc(Cl)c(O)c(CN3CCOCC3)c2)cc1CN1CCOCC1`: the “activity change, negative = inhibition” value is -6.09%.

On to `COc1ccc(S(=O)(=O)NCCNC(=O)N2CCOCC2)cc1`, for which the “activity change, negative = inhibition” value was 3.17%.

For the compound `O=C(CCNC(=O)c1ccccc1Cl)NCCCSc1ccccc1`, the “activity change, negative = inhibition” value is 3.19%.

For the compound `Cn1c(CNC(=O)c2cccs2)n[nH]c1=S`, the “activity change, negative = inhibition” value is 5.98%.

For the compound `CCCCC1=NN(C(=O)c2ccco2)C(O)(C(F)(F)F)C1` (stereo not drawn), the “activity change, negative = inhibition” value was -2.3%.

For `CCC(=O)N1CCN(c2nc3ccc(Br)cc3s2)CC1`, the “activity change, negative = inhibition” value was 2.3%.
